The values below come from PubChem BioAssay (Tox21).

The structures appear in SMILES notation. Results filed as inconclusive are left out. Where a call stands in place of a potency, no number is given. Activity calls are given as the source filed them. Calls follow the shape of the full dose curve.

Beta-2 adrenergic receptor (Homo sapiens), sequence (P07550 whole entry, looked up): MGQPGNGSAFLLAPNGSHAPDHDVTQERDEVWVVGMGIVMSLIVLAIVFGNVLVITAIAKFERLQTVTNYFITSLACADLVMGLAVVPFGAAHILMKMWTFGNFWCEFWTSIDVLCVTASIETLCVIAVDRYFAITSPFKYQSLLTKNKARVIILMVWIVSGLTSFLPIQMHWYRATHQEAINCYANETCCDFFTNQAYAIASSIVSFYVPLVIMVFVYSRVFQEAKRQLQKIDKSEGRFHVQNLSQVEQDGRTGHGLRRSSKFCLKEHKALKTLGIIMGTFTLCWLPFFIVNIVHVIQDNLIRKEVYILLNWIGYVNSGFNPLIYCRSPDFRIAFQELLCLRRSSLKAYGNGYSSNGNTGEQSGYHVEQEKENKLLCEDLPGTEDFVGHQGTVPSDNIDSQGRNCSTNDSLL

One assay has as its target Beta-2 adrenergic receptor (Homo sapiens) (UniProt P07550). The assay is described as follows: Adrenergic beta2 receptor (ADRB2) small molecule antagonists, cell-based qHTS assay (AID 1963592). Also: nearly all actives have a fitted effect of over 50% in size. Also: potency is read from the fitted curve at half-maximal effect. The note with it: CHO-ADRB2 cells, isoproterenol-stimulated cAMP HTRF ratio, 0.5 h; series mostly up to 92.4 µM. The method, boiled down: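 Assay format: CHO-ADRB2 cells, 18-20hr seeding at 37C/5% CO2, then compound plus 1nM isoproterenol agonist mix for 0.5hr RT. Homogeneous time-resolved fluorescence cAMP detection after 1hr, expressed as 665/615 nm ratio.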
In the case of `COc1ccc(/C=C/S(=O)(=O)NC(=O)c2ccc(C)cc2Cl)cc1`, the Potency entry is “inactive”.
Same read-out and setting: the same measure for `N[C@@H](Cc1cc(I)c(O)c(I)c1)C(=O)O`: “inactive”; for `C=CC(=O)OCC(Br)CBr` (centres undefined): “inactive”.
In the case of `O=C1CCC(C2CCCCC2)CC1`, the Potency result is “inactive”.
Same read-out and setting: next, `COc1ccc(C(=O)N2CCN(CC(=O)N3CCOCC3)CC2)cc1`: “inactive”; `Cc1nc2ccc(Cl)cc2[nH]1`: “inactive”.
Still for that read-out and setting: next, `CC(C)(C)C(=O)C(=O)O`: “inactive”.
The same measure, in the same setting: the same measure for `COc1cccc(O)c1O`: “inactive”; for `O=C1c2ccccc2C(=O)C1c1ccc2ccccc2n1`: “inactive”.
As to `CN1CCN(C2=Nc3cc(F)ccc3Cc3ccccc32)CC1`, the Potency is 29.8 µM (active).
Still for that read-out and setting: next, `CC1=NN(c2ccc(C(=O)O)cc2)C(=O)C1`: “inactive”; `Oc1ccc(Oc2ccccc2)cc1`: “inactive”.
For the compound `CC(C)(O)CCCC1=CCC(C=O)CC1` (centres undefined), the Potency entry is “inactive”.
On the same count and under the same terms, the same measure for `NS(=O)(=O)Cc1noc2ccccc12`: “inactive”.
For the compound `COc1ccc(C(=O)c2ccc(OC)cc2O)c(O)c1`, the Potency result was “inactive”.
Still for that read-out and setting: next, `Fc1ccc([C@@H]2CCNC[C@H]2COc2ccc3c(c2)OCO3)cc1`: “inactive”; `CC1=C(/C=C/C(C)=C\C=C\C(C)=C\C(=O)O)C(C)(C)CCC1`: “inactive”.
The same measure, in the same setting: next, `Cc1cccc(N(C)C(=S)Oc2ccc3c(c2)CCC3)c1`: “inactive”; `CCCC(=O)OCCC(C)C`: “inactive”; `COc1ccccc1NC(=O)c1cc2ccccc2cc1O`: 54.5 µM (active).
Take `CC(c1cc(C(C)(C)C)cc(C(C)(C)C)c1O)c1cc(C(C)(C)C)cc(C(C)(C)C)c1O`: the Potency result was “inactive”.
As to `Nc1ccc(S(=O)(=O)NCc2ccccc2)cc1`, the Potency result was “inactive”.
Turning to `Nc1[nH]c(=O)ncc1F`, the Potency result is “inactive”.
Still for that read-out and setting: the same measure for `O=Cc1ccccc1[N+](=O)[O-]`: “inactive”; for `CCC1CCC(CCC(=O)O)C1` (centres undefined): “inactive”.
Take `CCCCCCCCCCCCCCCCCC(=O)OCCCCCCCCCCCCCC(C)C`: the Potency result was “inactive”.

The next assay shares this target. The assay is described as follows: Adrenergic beta2 receptor (ADRB2) small molecule agonists, cell-based qHTS assay (AID 1963593).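 Also: CHO cells stably overexpressing human ADRB2.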 The note with it: CHO-ADRB2 cells, cAMP HTRF, 30 min; series mostly up to 42.5 µM. Put shortly: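 CHO cells stably over-expressing ADRB2 were plated overnight at 37C, then dosed with compounds plus a stimulation mix containing 100uM IBMX and 25uM Ro-20-1724 for 0.5hr at room temperature. cAMP was measured by HTRF competition, 1hr.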
A general note: Quantitative high-throughput screening tests each substance at several concentrations.
For `CCCC1CCC(=O)O1` (centres undefined), the Potency entry is “inactive”.
As to `COc1ccc(/C=C/S(=O)(=O)NC(=O)c2ccc(C)cc2Cl)cc1`, the Potency result is “inactive”.
`O=C1CCC(C2CCCCC2)CC1`: the Potency result was “inactive”.
For `COc1ccc(C(=O)N2CCN(CC(=O)N3CCOCC3)CC2)cc1`, the Potency result is “inactive”.
Still for that read-out and setting: the same measure for `CC1=NN(c2ccc(C(=O)O)cc2)C(=O)C1`: “inactive”; for `Oc1ccc(Oc2ccccc2)cc1`: “inactive”; for `NS(=O)(=O)Cc1noc2ccccc12`: “inactive”.
Still for that read-out and setting: the same measure for `Cc1cccc(N(C)C(=S)Oc2ccc3c(c2)CCC3)c1`: “inactive”.
As for `O=C(O)c1cccc(Oc2ccccc2)c1`, the Potency entry was “inactive”.
For `Nc1ccc(S(=O)(=O)NCc2ccccc2)cc1`, the Potency entry is “inactive”.
Consider `Nc1[nH]c(=O)ncc1F`, for which the Potency entry was “inactive”.
For the compound `O=Cc1ccccc1[N+](=O)[O-]`, the Potency entry was “inactive”.
Still for that read-out and setting: next, `CCCCCCCCCCCCCCCCCl`: “inactive”.
